The full list was thinned out, with hits kept by preference.
HTT ATP protect – cytoprotection in Huntington HTT-Q103 PC12 cell model. PC12 HTT-Q103 induced, cytoprotection, ATP luminescence, 40 h. Potency, µM (top dose mostly 56.4 µM), for inactives: cytoprotection (ATP increase), actives largely listed as activators. actives 0.14% (n = 230,000); further: % of control where 0% means no effect; nearly all actives have a fitted effect of over 45% in size
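PC12 cells with ecdysone-inducible HTT exon 1 Q103-GFP, induced with 100 nM tebufenozide and co-treated with library compounds in a dose series (1536-well, 1500 cells/well). Cytoprotection read as ATP content by ATPlite luminescence.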
PINK1 expr mod – PINK1 expression modulation | AID 624263 | PINK1 immunofluorescence, high-content cytometry, 24 h | actives 0.2% (n = 410,000) | Potency, µM (titrated, usually from 76.6 µM), without a hit: at the highest dose activation (PINK1 increase), hits mostly activators; active means well fitted activation curve with a large enough effect; inconclusive means small, poorly fitted or top-dose-only effect; cell line not stated here; further: % of control where 0% means no effect; nearly all actives have a fitted effect of over 65% in size
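Fluorescence from anti-PINK1 antibody, together with nuclear and cell stains, was scanned on a laser-scanning cytometer. Before staining, stable-line cells were incubated 24 hours with compounds at 5 concentrations; primary antibody 12 h at 10 degrees C.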
HTT aggregate – mutant huntingtin aggregation inhibition. PC12 HttQ103-GFP aggregates, Acumen cytometry, 40 h. Potency, µM (highest dose often 46.1 µM), for the others: top-dose activity change, negative = inhibition, hits mostly inhibitors. actives 1.1% (n = 220,000). AID 1688; further: on the % scale 0 is the no-effect control and ±100 the full control effect; nearly all actives have a fitted effect of over 60% in size
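Steps: seed 1500 PC12 HTTQ103-GFP cells/well; add tebufenozide, 100 nM final; add compound titration; add ATPLite reagent; quantify GFP aggregates by laser scanning cytometry.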
Epigenetic reg – derepresses silenced GFP reporter in murine cells; murine LDR cells, GFP reporter derepression, 30 h; Potency, µM (series often up to 53.9 µM), for the others: top-dose GFP activation, most hits filed as activators; actives 0.2% (n = 280,000); AID 1865; further: % of control where 0% means no effect; nearly all actives have a fitted effect of over 60% in size
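In this reporter-derepression format, murine cells bearing a silenced integrated CMV-GFP locus incubate with test compound (30 h, 37 C), then are washed and imaged; fluorescent objects of 20–120 um count as induced cells.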
An asterisk follows results filed as active; [ ] = another dose, or the depositor's remark. Unless noted, the call rests on the fitted dose curve; in most records, active means well fitted curve in the direction sought with a large enough effect; inconclusive means small, poorly fitted or top-dose-only effect, or another doubt; inactive means no such curve, though single readings can be large; an effect the other way counts as inactive or inconclusive. Potency means the concentration at half of the fitted maximal effect.

Results for O=C(NC(NC(=S)Nc1c(Cl)cccc1Cl)C(Cl)(Cl)Cl)OCc1ccccc1 (centres undefined) ?
HTT ATP protect: -4%[10 µM]; PINK1 expr mod: inconclusive; HTT aggregate: 22µM*; Epigenetic reg: 1%

Results for COCCn1nc2cc(C(=O)NCC34CC5CC(CC(C5)C3)C4)ccc2c1OC ?
HTT ATP protect: 3%; PINK1 expr mod: 0%; HTT aggregate: 18%; Epigenetic reg: -4%

Results for Cc1nnc(NC(=O)Nc2cccc(Cl)c2)s1 ?
HTT ATP protect: -1%[10 µM]; PINK1 expr mod: 10%; HTT aggregate: inconclusive; Epigenetic reg: -1%

What do the screens show for `COc1ccc(C(=O)NCc2oc(-c3ccccc3)cc2C(=O)O)cc1`?
HTT ATP protect: -1%[0.074 µM]; PINK1 expr mod: -1%; HTT aggregate: 3.2µM*; Epigenetic reg: 0%

Results for CC(C)c1ccc(NC(=O)C(c2ccc3c(c2)OCO3)N2CCCCC2)cc1 (centres undefined) ?
HTT ATP protect: -31%; PINK1 expr mod: inconclusive; HTT aggregate: inconclusive; Epigenetic reg: 1%

What do the screens show for `Cc1ccccc1N(CC(=O)N/N=C/c1cc(C)n(-c2ccccc2C)c1C)S(C)(=O)=O`?
HTT ATP protect: -6%; PINK1 expr mod: 4%; HTT aggregate: 18µM*; Epigenetic reg: -3%

Results for CC(C)OC(=O)CN1C(=O)S/C(=C/c2ccc(N3CCCCC3)o2)C1=O ?
HTT ATP protect: -24%; HTT aggregate: inconclusive; Epigenetic reg: 11µM*

Results for CCOC(=O)N=Nc1c2ccccc2c2nc3no[nH]c3nc12 ?
HTT ATP protect: -183%; PINK1 expr mod: -2%; HTT aggregate: 1.3µM*; Epigenetic reg: 1%

Results for CCCCCOC(=O)C1=C(C)NC(=O)NC1c1ccc2c(c1)OCO2 (centres undefined) ?
PINK1 expr mod: -1%

What do the screens show for `COC(=O)[C@@]1(Cc2ccccc2)[C@@H]2C(=CC(=O)[C@H]2CC(=O)C(=O)N(C)C)CN1C(=O)c1ccccc1`?
HTT ATP protect: inconclusive; PINK1 expr mod: -1%; HTT aggregate: inconclusive; Epigenetic reg: 0%

What do the screens show for `CCN(CC)S(=O)(=O)c1ccc(C(=O)Nc2nnc(COC)o2)cc1`?
HTT ATP protect: -41%; PINK1 expr mod: 0%; HTT aggregate: 5%; Epigenetic reg: 2%

What do the screens show for `CCOC(=O)c1sc(NC(=O)CSc2n[nH]c(-c3ccccc3)n2)c(C#N)c1C`?
HTT ATP protect: 1%[10 µM]; PINK1 expr mod: 16µM*; HTT aggregate: 20µM*; Epigenetic reg: -2%

Results for CN(CCO)C1=NS(=O)(=O)c2cc([N+](=O)[O-])ccc21 ?
HTT ATP protect: -160%; PINK1 expr mod: 0%; HTT aggregate: 6.3µM*; Epigenetic reg: -1%

How did CC1(C)Cc2c(sc(/N=C/N3CCCCC3)c2C#N)C(C)(C)N1 do in these assays?
HTT ATP protect: -7%; PINK1 expr mod: -2%[38.3 µM]; HTT aggregate: 19%; Epigenetic reg: -2%

Results for Cc1cc(C(=O)CC#N)c(C)n1-c1ccc(OC(F)F)cc1 ?
HTT ATP protect: 2%[10 µM]; PINK1 expr mod: -1%; HTT aggregate: 8.9µM*; Epigenetic reg: 0%

How did CCOc1ccc(S(=O)(=O)NCCc2csc3nc(-c4ccc(OC)c(OC)c4)nn23)cc1 do in these assays?
PINK1 expr mod: -2%; Epigenetic reg: 0%

Results for Cc1cc(-c2nc3cccnc3s2)ccc1NS(=O)(=O)c1ccc2c(c1)OCCO2 ?
HTT ATP protect: 9%[10 µM]; PINK1 expr mod: 0%; HTT aggregate: inconclusive; Epigenetic reg: 0%

What do the screens show for `Cc1ccc(NC(=O)C2CCN(S(=O)(=O)c3ccc4c(c3)CCCN4C(=O)C3CCC3)CC2)cc1`?
PINK1 expr mod: 5%; Epigenetic reg: 0%

What do the screens show for `COc1cccc(-c2ccc3c(N)c(C(=O)Nc4ccccc4C)sc3n2)c1`?
PINK1 expr mod: 0%; Epigenetic reg: 0%

How did c1ccc(-n2cnc3ccccc32)cc1 do in these assays?
HTT ATP protect: -22%; PINK1 expr mod: 0%; HTT aggregate: inconclusive; Epigenetic reg: 0%

What do the screens show for `CC(C)CC(=O)NC(c1cccs1)c1ccc2cccnc2c1O` (centres undefined)?
HTT ATP protect: 10%[10 µM]; PINK1 expr mod: 2%; HTT aggregate: -14%[9.22 µM]; Epigenetic reg: -1%

What do the screens show for `Cc1ccc(N2C(N)=C(C#N)C(c3cccnc3)C3=C2CC(C)(C)CC3=O)cc1` (centres undefined)?
HTT ATP protect: -10%; PINK1 expr mod: 9%; HTT aggregate: 33%; Epigenetic reg: -9%

Results for COc1ccccc1NC(=S)N(Cc1ccc(C)cc1)Cc1ccccn1 ?
HTT ATP protect: -35%; PINK1 expr mod: 0%; HTT aggregate: 25µM*; Epigenetic reg: 2%

What do the screens show for `Oc1ccc(N2CCN(c3ncnc4sc5c(c34)CCC5)CC2)cc1`?
HTT ATP protect: 6%[10 µM]; PINK1 expr mod: 0%; HTT aggregate: 11µM*; Epigenetic reg: -1%

How did CCOc1ccc(NC(=O)CSc2ncc3c(n2)-c2cc(Cl)ccc2N(C)S3(=O)=O)cc1 do in these assays?
PINK1 expr mod: 3%; Epigenetic reg: 8%

How did CCCCN(CC)CCCNC(=S)Nc1ccc2nc(N3CCN(CC)CC3)cc(C)c2c1 do in these assays?
HTT ATP protect: -33%; PINK1 expr mod: 5%; HTT aggregate: inconclusive; Epigenetic reg: -4%

How did Cc1ccc(S(=O)(=O)NCc2ccncc2)cc1 do in these assays?
HTT ATP protect: -6%; PINK1 expr mod: 1%; HTT aggregate: 3.5µM*; Epigenetic reg: 0%

How did Cc1ccc(SCC(=O)N2c3ccccc3Sc3ccccc32)cc1 do in these assays?
HTT ATP protect: -36%; PINK1 expr mod: 2%; HTT aggregate: 16µM*; Epigenetic reg: -1%

Results for COc1ccc(-n2cnc3ccccc32)cc1 ?
HTT ATP protect: -11%; PINK1 expr mod: -6%[38.3 µM]; HTT aggregate: 14µM*; Epigenetic reg: 0%

What do the screens show for `COc1cccc(N2CCN(c3c(C#N)c(C(F)(F)F)nn3C)CC2)c1`?
HTT ATP protect: 26%; PINK1 expr mod: 0%; HTT aggregate: 11µM*; Epigenetic reg: -1%

Results for Cc1ccc(C(c2nnnn2C2CCCCC2)N(C)C2CCCCC2)cc1 (centres undefined) ?
HTT ATP protect: 1%; PINK1 expr mod: 13%[38.3 µM]; HTT aggregate: 11µM*; Epigenetic reg: 0%

What do the screens show for `CCC(=O)NC(c1cccs1)c1ccc2cccnc2c1O` (centres undefined)?
HTT ATP protect: -45%[10 µM]; PINK1 expr mod: 8%; HTT aggregate: -15%[9.22 µM]; Epigenetic reg: 4µM*

What do the screens show for `COc1ccc2c(c1)-c1nc(/N=C/c3ccccc3O)sc1CC2`?
HTT ATP protect: 14%[10 µM]; PINK1 expr mod: 2%; HTT aggregate: -2%; Epigenetic reg: 0%

What do the screens show for `Cc1ccc(C(=O)COC(=O)c2ccc3c(c2)C(=O)N(c2cccc4ncccc24)C3=O)cc1`?
HTT ATP protect: 28%[10 µM]; PINK1 expr mod: 0%; HTT aggregate: 20µM*; Epigenetic reg: -1%

Results for COc1ccc(OCc2cc(-c3ccc(Cl)cc3)no2)cc1 ?
HTT ATP protect: -2%[10 µM]; PINK1 expr mod: 2%; HTT aggregate: -20%; Epigenetic reg: 0%

Results for Cn1cccc1C(=O)Nc1nc(-c2ccccn2)cs1 ?
HTT ATP protect: -5%; PINK1 expr mod: 2%; HTT aggregate: 13µM*; Epigenetic reg: inconclusive

From PubChem
